Test results taken from PubChem BioAssay.
Active and inactive are the calls of the source.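 How the source made its calls, unless noted: active means inhibition at or above 50% relative to wild type and mutant plate controls; inactive means inhibition below 50%.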

Tests used:
[1] = inhibitors of TNFa-induced NFkB p65 translocation, primary screen, imaging, HUVEC, MLSMR starter and 10KST1 sets (AID 438;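 active means inhibition above 20% together with a positive visual image hit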;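 further: compound added about 3h40 before a 20 min TNFalpha stimulation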;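 on inhibition: signal is the nuclear over cytoplasmic p65 intensity ratio per well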); settings: HUVEC TNFa-induced p65 nuclear translocation; cell count: measured here: nuclei count (cytotoxicity indicator), at 2.08 µM; inhibition: at 2 µM, stronger effect = higher value, 0% TNFa-plus-vehicle, 100% no-TNFa wells
[2] = reduction of polyQ htt aggregates in cells – imaging, exon1htt(103Q)mCFP cells, high-content imaging, primary screen (AID 483;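 active means visual image review flags a hit and inhibition of aggregation exceeds 20%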;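 further: compound exposure lasted 3 days before fixation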;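 on nuclei count: percent of the per-plate median nuclei count of sample wells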); settings: exon1htt(103Q)mCFP cell line, aggregate imaging, at 2 µM; inhibition of aggregation: stronger effect = higher value; nuclei count: measured here: cell count, toxicity
[3] = endothelial E-selectin expression blockers – imaging, HUVEC, immunofluorescence, MLSMR starter and 10KST1 sets, primary screen (AID 487;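 active means visually confirmed hit in the image check and inhibition above 20%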;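 on inhibition: signal is fraction of cell area covered by stained E-selectin grains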;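 on nuclei count: 100% = median nuclei count of all wells on the same plate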); settings: HUVEC TNFalpha-induced E-selectin immunofluorescence imaging, at 2 µM; inhibition: stronger effect = higher value; nuclei count: measured here: cell number, toxicity
[4] = Primary imaging screen for DUSP6 inhibitors that restore phospho-Erk in transfected HeLa cells, chemical complementation (AID 609;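 active means compounds giving at least 50% inhibition in the cell-based MKP-3 phosphatase rescue imaging test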;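 on inhibition: phospho-Erk level distribution per well compared with pooled transfected vehicle control wells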); settings: HeLa MKP-3 transfected, phospho-Erk imaging KS statistic, at 10 µM, cells stimulated with TPA for 15 min
[5] = molecular target: Dual specificity protein phosphatase 6 (Homo sapiens) (UniProt Q16828); test: as above; settings: HeLa MKP-3 transfected, phospho-Erk imaging KS statistic; at 10 µM; stronger effect = higher value; cells stimulated with TPA for 15 min
[6] = molecular target: Voltage-gated potassium channel subunit beta-2 (Rattus norvegicus) (UniProt P62483); test: inhibitors of rat Kvbeta2 reductase activity – biochemical, NADPH fluorescence, primary screen (AID 622;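 active means fluorescence slope higher than the sample average by over 3 SD, cut at about -0.22 in these data, passing the limit was not always enough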;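 further: slope of raw intensity against log time taken from 70 to 1610 s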); settings: recombinant KvBeta, 4-cyanobenzaldehyde reduction, at 10 µM, stronger effect = higher value
[7] = molecular target: Voltage-gated potassium channel subunit beta-2 (Rattus norvegicus) (UniProt P62483); test: enhancers of rat Kvbeta2 NADPH turnover – biochemical, NADPH fluorescence, primary screen (AID 623;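 active means NADPH fluorescence slope more negative than the mean of all samples by about 3 SD, 99.7% confidence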;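 further: fluorescence intensity change per second fitted from 20 to 320 s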); settings: Recombinant KvBeta, NADPH fluorescence decrease slope, 10 min; at 10 µM; stronger effect = lower value
[8] = molecular target: Alpha-2C adrenergic receptor (Homo sapiens) (UniProt P18825); test: compounds altering alpha2C-coupled GIRK flux – cell-based, HEK293 alpha2C/GIRK1/2, thallium flux, primary screen (AID 624;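 active means fluorescence slope after compound addition differing from the mean of all screened samples at 99.7% confidence, in either direction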;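 further: slope of fluorescence ratio to pre-addition baseline per second over 15 to 24 s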); settings: thallium flux BTC fluorescence, at 10 µM, actives lie on both sides
[9] = molecular target: Muscarinic acetylcholine receptor M4 (Homo sapiens) (UniProt P08173); test: M4-linked GIRK flux change, two-sided – cell-based, HEK293 M4/GIRK, thallium flux, BTC-AM, M4 allosteric agonist project, primary screen (AID 625;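 active means fluorescence slope after compound addition differing from the mean of all tested samples at 99.7% confidence, mostly higher but some lower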;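 further: thallium influx through GIRK channels coupled to M4 in HEK293 cells with BTC-AM dye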); settings: at 10 µM, actives lie on both sides
[10] = inhibitors of larval lipid processing in zebrafish, primary screen, whole organism, PED6 fluorescence, gall bladder and intestine (AID 686;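 active means a full or partial loss of lipid-probe fluorescence in the fish gall bladder, intestine or both, judged by eye; inactive means no fluorescence loss, or compound toxic to the fish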;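 further: larvae 5 to 7 days old with five fish per well; signal comes from phospholipase A2 cleavage of quenched PED6 carried via bile; overnight exposure to compound and PED6 before scoring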); settings: Zebrafish larvae PED6 lipid processing, fluorescence scoring; screened at 20 µM (by protocol)
[11] = loss of swimming-algae plug formation – whole organism, Chlamydomonas reinhardtii, WT vs cilia-less mutant, absorbance, 96-well, primary screen (AID 463189); settings: Chlamydomonas reinhardtii gravitaxis, OD600 absorbance, 2 days; at 10 µM; stronger effect = higher value;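 further: 0% = wild type cc124 cells in DMSO and 100% = ciliumless bld1 mutant cells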
[12] = blockers of RIG-like receptor reporter activation – cell-based, Sendai virus stimulus, luciferase, 10K MLSCN set, TLR/RLR signaling modifier project, primary screen (AID 602276;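 active means inhibition at or above 50% at 10 µM; inactive means inhibition below 50%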;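 further: firefly luciferase from ISG56 promoter only with Renilla not read in this screen; 0% = Sendai virus plus DMSO and 100% = medium plus DMSO without virus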); settings: HEK293 RL24 IRF3 luciferase reporter, at 10 µM, stronger effect = higher value
[13] = TLR3 IRF3 reporter activation blockers – cell-based, poly I:C stimulus, luciferase, 10K MLSCN set, primary screen (AID 602277;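 active means inhibition of the reporter signal at or above 50%; inactive means inhibition below 50%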); settings: HEK293-TLR3 RL24 IRF3 luciferase reporter, at 10 µM, stronger effect = higher value
[14] = measured here: cell density z-score
[15] = measured here: nuclear c-Myc green intensity z-score
[16] = measured here: nuclear pErk red intensity z-score, stronger effect = higher value

Dual specificity protein phosphatase 6 (Homo sapiens), sequence (Q16828 whole entry, looked up): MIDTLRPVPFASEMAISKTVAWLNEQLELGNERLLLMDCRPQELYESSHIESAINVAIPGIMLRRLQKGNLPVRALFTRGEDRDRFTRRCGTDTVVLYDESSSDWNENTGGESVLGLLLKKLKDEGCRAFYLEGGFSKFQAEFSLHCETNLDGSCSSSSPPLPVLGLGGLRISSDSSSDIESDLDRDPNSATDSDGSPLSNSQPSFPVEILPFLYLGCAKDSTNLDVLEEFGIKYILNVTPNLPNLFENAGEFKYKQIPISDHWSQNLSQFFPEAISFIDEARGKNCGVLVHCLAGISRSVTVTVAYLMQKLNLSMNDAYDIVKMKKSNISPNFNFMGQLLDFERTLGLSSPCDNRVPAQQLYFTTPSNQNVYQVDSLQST
Muscarinic acetylcholine receptor M4 (Homo sapiens), sequence (P08173 whole entry, looked up): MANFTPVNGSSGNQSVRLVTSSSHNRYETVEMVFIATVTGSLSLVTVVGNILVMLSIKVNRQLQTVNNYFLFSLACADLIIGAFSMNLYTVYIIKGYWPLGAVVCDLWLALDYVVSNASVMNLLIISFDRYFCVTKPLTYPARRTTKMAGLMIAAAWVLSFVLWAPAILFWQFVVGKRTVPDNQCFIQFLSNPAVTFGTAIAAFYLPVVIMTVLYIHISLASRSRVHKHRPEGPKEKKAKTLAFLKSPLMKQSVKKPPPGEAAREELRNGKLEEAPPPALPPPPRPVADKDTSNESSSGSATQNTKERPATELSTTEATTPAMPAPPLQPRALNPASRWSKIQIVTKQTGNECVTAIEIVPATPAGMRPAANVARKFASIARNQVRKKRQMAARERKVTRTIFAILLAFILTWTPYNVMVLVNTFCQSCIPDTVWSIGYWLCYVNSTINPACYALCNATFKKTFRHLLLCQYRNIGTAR
Voltage-gated potassium channel subunit beta-2 (Rattus norvegicus), sequence (P62483 whole entry, looked up): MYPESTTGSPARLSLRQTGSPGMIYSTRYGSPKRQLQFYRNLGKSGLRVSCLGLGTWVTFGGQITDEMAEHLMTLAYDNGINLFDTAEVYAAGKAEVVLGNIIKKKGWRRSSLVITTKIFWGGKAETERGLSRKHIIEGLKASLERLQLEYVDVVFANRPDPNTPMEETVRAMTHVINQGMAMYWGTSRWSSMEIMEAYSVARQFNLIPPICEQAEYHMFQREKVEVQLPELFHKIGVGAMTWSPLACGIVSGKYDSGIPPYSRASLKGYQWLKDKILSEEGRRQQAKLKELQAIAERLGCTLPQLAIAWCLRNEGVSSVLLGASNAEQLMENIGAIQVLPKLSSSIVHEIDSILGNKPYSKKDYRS
Alpha-2C adrenergic receptor (Homo sapiens), sequence (P18825 whole entry, looked up): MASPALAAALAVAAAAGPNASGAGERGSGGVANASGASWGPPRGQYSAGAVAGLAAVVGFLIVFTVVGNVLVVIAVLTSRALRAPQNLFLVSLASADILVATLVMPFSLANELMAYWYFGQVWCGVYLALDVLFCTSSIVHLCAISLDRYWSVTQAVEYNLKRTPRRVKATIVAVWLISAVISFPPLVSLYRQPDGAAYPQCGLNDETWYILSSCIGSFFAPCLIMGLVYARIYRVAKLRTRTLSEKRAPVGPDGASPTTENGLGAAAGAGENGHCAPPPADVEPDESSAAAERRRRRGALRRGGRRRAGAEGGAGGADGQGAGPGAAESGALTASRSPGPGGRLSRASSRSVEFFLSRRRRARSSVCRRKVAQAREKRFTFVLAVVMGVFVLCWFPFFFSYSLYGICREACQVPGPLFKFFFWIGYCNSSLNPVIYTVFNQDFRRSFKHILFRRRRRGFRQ

Row | SMILES | cell count [1] | inhibition [1] | inhibition of aggregation [2] | nuclei count [2] [%] | inhibition [3] | nuclei count [3] [%] | z-score [4, 14] | z-score [4, 15] | z-score [4, 16] | inhibition [5] | fluorescence slope [6] | NADPH fluorescence slope [7] | slope [8] | fluorescence slope [9] | outcome [10] | inhibition [11] | inhibition [12] | inhibition [13]
1 | CCN(CC)CCN1C(=O)C(O)=C(C(=O)c2cccs2)C1c1ccccn1 (centres undefined) | 503 | 1.8% (inactive) | -4.1% (inactive) | 102 | -7.4% (inactive) | 120 | -0.956 | 0.653 | -1.67 | -0.608% (inactive) | -0.468 (inactive) | -0.000108 (inactive) | 0.00594 (inactive) | 0.0052 (inactive) | inactive | -9.88% (inactive) | 4.53% (inactive) | 12% (inactive)
2 | O=C(NCc1cccnc1)/C(=N\O)c1ccccc1 | 415 | -4.8% (inactive) | -9.8% (inactive) | 100 | -66.8% (inactive) | 97.2 | 0.444 | 0.0712 | -0.943 | 5.95% (inactive) | -0.424 (inactive) | 1.4e-05 (inactive) | 0.00513 (inactive) | 0.00494 (inactive) | inactive | -9.8% (inactive) | 6.94% (inactive) | 4.43% (inactive)
3 | CCOC(=O)C1/C(=N\O)CC(C)(O)C(C(=O)OCC)C1c1ccc(N(C)C)cc1 (centres undefined) | 497 | -1.5% (inactive) | -7.6% (inactive) | 106 | -131% (inactive) | 152 | -0.215 | 1.47 | 0.208 | 1.9e-07% (inactive) | -0.427 (inactive) | -4.6e-05 (inactive) | 0.00546 (inactive) | 0.00445 (inactive) | inactive | 0.652% (inactive) | 10.4% (inactive) | 16% (inactive)
4 | Cc1cc(C)c2c(N)c(C(=O)c3ccccc3)oc2n1 | 544 | -4.5% (inactive) | 6.6% (inactive) | 96.6 | -33.5% (inactive) | 134 | -0.541 | 1.87 | 0.479 | -3.95% (inactive) | -0.437 (inactive) | -2.9e-05 (inactive) | 0.00545 (inactive) | 0.00618 (inactive) | inactive | 14.6% (inactive) | -2.38% (inactive) | -28.6% (inactive)
5 | COc1cccc(NC(=O)CC2SC(=Nc3ccccc3)NC2=O)c1 (centres undefined) | 593 | 2.2% (inactive) | 32.9% (inactive) | 84.1 | -29.5% (inactive) | 132 | -0.312 | -0.394 | 0.335 | 9.91% (inactive) | -0.37 (inactive) | -1.5e-05 (inactive) | 0.00453 (inactive) | 0.00596 (inactive) | inactive | 32.2% (inactive) | -8.37% (inactive) | 97.6% (active)
6 | CC1(C2(O)CC(c3ccccc3)ON2)CCCCC1 (centres undefined) | 623 | 1.7% (inactive) | 41.9% (inactive) | 65.3 | -10.4% (inactive) | 105 | -1.89 | -1.27 | 0.343 | -6.06% (inactive) | -0.516 (inactive) | -7.6e-05 (inactive) | 0.0054 (inactive) | 0.00556 (inactive) | inactive | 9.38% (inactive) | 2.61% (inactive) | 4.59% (inactive)
7 | Cn1c(=O)c2c(nc(NCc3ccc4c(c3)OCO4)n2Cc2ccccc2F)n(C)c1=O | 651 | -4.2% (inactive) | 37.8% (active) | 50.9 | -161% (inactive) | 126 | -0.011 | -1.47 | 0.345 | 1.9e-07% (inactive) | -0.45 (inactive) | -0.000288 (inactive) | 0.00635 (inactive) | 0.00703 (inactive) | inactive | 38.3% (inactive) | -2.97% (inactive) | 10.4% (inactive)
8 | COc1cc2[nH]c3c(=O)n(CCN(C(C)C)C(C)C)cnc3c2cc1OC | 531 | -5.6% (inactive) | -4% (inactive) | 102 | -26.1% (inactive) | 150 | 0.411 | -1.49 | 0.261 | 3.97% (inactive) | -0.317 (inactive) | -1.9e-05 (inactive) | 0.00406 (inactive) | 0.00609 (inactive) | inactive | 5.81% (inactive) | 10.1% (inactive) | 33.2% (inactive)
